TRHR PAM: allosteric enhancers of human TRH receptor | 360,000 compounds, 0.66% hits | TRHR cells, fluo-8 calcium fluorescence, EC20 TRH enhancement | P34981 | enhancement, % at 2 µM | AID 493056; in the data active means enhancement above about 30%; further: 0% is about no effect
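Enhancer read-out: after compound pinning and an initial kinetic agonist-mode read, an EC20 of TRH (10 nM final) was injected and fluo-8 calcium signal (Ex 480/Em 530) followed at 1 s/cycle for 100 cycles in TRHR-expressing cells.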
D1 antag: antagonists of human D1 dopamine receptor. HEK293 TREx D1 cells, calcium flux, dopamine EC80; hits give low values. AID 504652. P21728. 360,000 compounds, 3.2% hits. activity change, negative = inhibition, % at 10 µM; in the data active means activity change below about -30%; further: on the % scale 0 is the no-effect control and ±100 the full control effect
Target sequence (P21728 whole entry, looked up): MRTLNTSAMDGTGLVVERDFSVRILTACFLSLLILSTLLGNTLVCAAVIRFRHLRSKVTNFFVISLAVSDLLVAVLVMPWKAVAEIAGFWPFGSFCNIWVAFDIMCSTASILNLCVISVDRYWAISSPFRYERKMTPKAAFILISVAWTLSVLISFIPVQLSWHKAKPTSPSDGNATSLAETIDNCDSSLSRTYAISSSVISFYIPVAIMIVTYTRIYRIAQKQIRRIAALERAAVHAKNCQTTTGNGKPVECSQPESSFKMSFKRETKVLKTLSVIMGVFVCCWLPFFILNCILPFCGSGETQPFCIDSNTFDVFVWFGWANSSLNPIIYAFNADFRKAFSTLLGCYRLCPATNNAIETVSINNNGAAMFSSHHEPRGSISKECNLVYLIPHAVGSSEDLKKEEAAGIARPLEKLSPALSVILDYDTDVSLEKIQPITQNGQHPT
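After overnight tetracycline induction at 30 C, force-coupled D1 HEK293 cells took up a no-wash calcium dye at room temperature. Compounds were added and monitored 180 s, and the response to EC80 dopamine was then recorded.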
D1 agonist: activates the human D1 dopamine receptor; HEK293 T-REx D1 cells, calcium flux, agonist mode; activation, % at 2 µM; 360,000 compounds, 1% hits; AID 504660; further: 0% is about no effect
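Inducible HEK293 T-REx D1 cells, force-coupled to calcium signalling, were plated at 4000 cells/well with tetracycline and held overnight at 30 C. After no-wash calcium dye loading, compound-evoked calcium rise over 180 s flagged agonists.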
TRHR agonist: TRH receptor (human) agonism; activation, % at 2 µM; TRHR cells, calcium flux fluo-8, FDSS agonist mode; 360,000 compounds, 0.18% hits; P34981; AID 493084; further: 0% is about no effect
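Steps: seed TRHR cells overnight; add fluo-8 no-wash Ca dye, RT 30 min–1.5 h; record 10 s baseline; pin-transfer compounds; monitor fluorescence 1 cycle/s for the agonist window. Calcium increases flag candidate agonists.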
D1 potentiator: human D1 dopamine receptor positive modulation | P21728 | HEK293 TREx D1 cells, calcium flux, dopamine EC20 potentiation | potentiation, % at 10 µM | 360,000 compounds, 0.036% hits; in the data active means potentiation above about 30%; further: 0% is about no effect
* marks the source's active call; other numbers are inactive results; . = not tested or not shown. Compounds with a hit are over-represented: about 4.6% of the library has one in this group of screens. Unless noted, no stated cut-off is given here; in the data, active means activation above about 30%; inactive means the rest.

SMILES | TRHR PAM | D1 antag | D1 agonist | TRHR agonist | D1 potentiator
COc1cccc(OCc2cc(C(=O)N(Cc3ccccc3)CC3CC3)no2)c1 | -3 | 0 | 48* | 3 | -6
COc1ccccc1CN(CC(=O)NCc1ccc2c(c1)OCO2)C(=O)c1csnn1 | -8 | -2 | -2 | 0 | 4
COc1ccc(CCNC(=O)CSc2cn(Cc3ccccc3)c3ccccc23)cc1OC | -7 | -4 | 0 | 0 | -6
Cc1cc(NC(=O)COc2cccc3cccnc23)no1 | -1 | 0 | 1 | 0 | 0
O=C(NCc1ccc(Cl)cc1)C1CCN(c2nn3cc(-c4ccc(F)cc4)nc3s2)CC1 | -7 | 3 | 1 | 1 | -1
OCCN(CCO)CC(O)COc1ccc(C23CC4CC(CC(C4)C2)C3)cc1 (stereo not drawn) | 2 | 23 | 31* | 0 | 2
COc1ccc(/C=C2\CCc3c2nc2ccccc2c3C(=O)O)cc1OC | 4 | 22 | 2 | 2 | -2
Cc1ccc(-c2c(C#N)c(N)nc3c2CCCC3)o1 | 4 | 24 | 39* | 0 | 0
NS(=O)(=O)c1ccc(CCNC(=O)COC(=O)CCc2ccccc2)cc1 | 2 | -16 | 2 | 0 | -5
Cc1ccc(NC(=O)CCCNC(=O)c2ccc(Cl)cc2)c(O)c1 | -3 | -32* | 3 | -1 | 1
Cc1cccc(/C=C(\C#N)c2nc3ccccc3c(=O)[nH]2)c1 | -1 | -19 | 6 | 2 | -3
Cc1ccc(-c2nc3sc4c(N)ncnc4c3c3c2CCCC3)cc1 | 7 | -61* | 3 | 0 | -21
COc1cccc(OCCn2cc(C(C)=O)c3ccccc32)c1 | -9 | -32* | 23 | 0 | -1
O=C(Cc1ccccc1)Nc1ccc(Br)c(Cl)c1 | 3 | -55* | 22 | -1 | -11
CN(CC(=O)Nc1cccc(C#N)c1)Cc1ccc(Cl)cc1 | 0 | -42* | 1 | 0 | -11
Cc1ccccc1-c1nn2c(=O)cc(CN3CCN(C(=O)/C=C/c4ccccc4)CC3)nc2s1 | -1 | -32* | -1 | -1 | -6
COC(=O)c1cc(NC(=O)CSc2nnc(N)s2)ccc1Cl | 34* | 10 | 2 | 0 | -4
CCOC(=O)CC(NC(=O)CCc1c(C)nc2c(c(C)nn2-c2ccc(C)c(C)c2)c1C)c1ccc(C)cc1 (stereo not drawn) | 9 | 4 | 6 | 1 | -6
CCOC(=O)N1CCN(C(=O)CSCc2nc(-c3ccccc3C)oc2C)CC1 | 8 | -34* | 9 | -1 | -5
O=C(O)c1ccc(CSc2nc(-c3ccc(Cl)cc3)cc(C(F)(F)F)n2)cc1 | -3 | -4 | 37* | 0 | -3
COC(=O)COc1ccc2c(c1)O/C(=C\c1ccco1)C2=O | -3 | -1 | 3 | 0 | 6
COc1cccc(N2CCN(S(=O)(=O)c3cccc4cccnc34)CC2)c1 | -3 | -7 | 6 | 0 | 3
Cc1cc2c(s1)c1cnn(Cc3c(Cl)ccc(C)c3F)c(=O)c1n2C | 5 | -2 | 7 | 0 | 3
O=C(NC(NNc1ccc([N+](=O)[O-])cc1)(C(F)(F)F)C(F)(F)F)c1ccc(F)cc1 | -3 | -17 | 27 | 2 | -12
CCOc1cc(C2c3c(oc4ccccc4c3=O)C(=O)N2Cc2ccc3c(c2)OCO3)ccc1O (stereo not drawn) | 5 | 5 | 0 | -1 | 1
SMILES | TRHR PAM | D1 antag | D1 agonist | TRHR agonist | D1 potentiator
CCCOc1ccc(Br)cc1CSC(=N)N | 9 | -20 | 49* | 1 | -1
COc1ccc(C)cc1N(C)C(=O)c1sc2nc3n(c(=O)c2c1C)CCCCC3 | 12 | -12 | 43* | 24 | -4
O=C(C1=C[C@H](c2ccc(Br)cc2)C[C@H](OCc2ccc(CO)cc2)O1)N1CCOCC1 | 4 | -33* | 2 | 0 | -2
COc1cc(/C=C2\SC(=S)N(N3CCOCC3)C2=O)ccc1O | 0 | -18 | 30* | 21 | -3
CCCCN(C)CC(O)Cn1cc(/C=C/C(=O)c2ccc(C)cc2)c2ccccc21 (stereo not drawn) | 1 | -18 | 33* | 2 | -5
COc1cc(OC)cc(C(=O)N2CCN(C(=O)c3ccc(-c4ccccc4)cc3)CC2)c1 | 36* | -1 | 0 | 0 | 3
O=C(NCc1ccncc1)c1nc(-c2ccc(C(F)(F)F)cc2)no1 | -1 | -39* | 8 | 0 | -10
Fc1ccc(Nc2nc(SCc3cccc(F)c3)nc3ccccc23)cc1 | -2 | -15 | 11 | 1 | -5
COc1ccc(C(=O)NCc2nnc(SCC(=O)Nc3ccccc3)n2-c2ccccc2)cc1 | 0 | 1 | 0 | 0 | -1
COc1cccc(OCc2cc(C(=O)N(C)Cc3nc4ccccc4[nH]3)no2)c1 | -7 | 6 | 3 | 0 | 5
O=C(Nc1ccc(Cc2ccncc2)cc1)c1ccc(S(=O)(=O)N2CCOCC2)cc1 | 8 | -41* | 16 | 2 | -3
CCOC(=O)c1c(C)oc2ncnc(N3CCN(c4ccccc4)CC3)c12 | 3 | -45* | -1 | -2 | 1
CC(C)c1ccc(C2N3CC4(C)CN2CC(c2ccccc2)(C3)C4=O)cc1 (stereo not drawn) | 4 | 7 | 1 | 7 | 8
O=C(O)C1Cc2c([nH]c3ccccc23)C(c2ccc3c(c2)OCO3)N1 (stereo not drawn) | 9 | -24 | 5 | 1 | -6
CC1=CC(=C(C#N)c2nc3ccccc3s2)C=C(C)N1Cc1ccco1 | -11 | -9 | 44* | 15 | -10
Cc1cc(C)cc(OCc2cc(=O)n3c4c(sc3n2)CCCC4)c1 | -1 | -12 | 0 | -1 | 2
Cc1nc2cc(-c3cccc(F)c3)nn2c(C)c1CCC(=O)Nc1ccccc1C(N)=O | 25 | -6 | 3 | 0 | -4
O=C(O)/C=C/c1ccc(S(=O)(=O)NCc2ccco2)cc1 | -4 | 0 | 5 | 1 | -2
CC(C)CCOc1cccc(OCC(=O)Nc2ccncc2)c1 | -4 | -31* | 13 | 1 | -6
COc1ccc(C(=O)Oc2ccc(/C=N/O)cc2)cc1 | 7 | -35* | 3 | 0 | -3
COC(=O)c1ccc(NC(=S)NCCc2ccccc2)cc1 | 3 | -10 | 12 | 0 | -8
C/C(=N\NC(=O)c1ccc(Cl)c(Cl)c1)c1ccccn1 | -2 | -38* | 4 | 0 | -2
O=C(c1ccco1)N1CCN(S(=O)(=O)c2ccccc2)CC1 | 8 | 7 | 4 | 0 | -5

Screening data: PubChem BioAssay, National Center for Advancing Translational Sciences (NCATS)
